A short description of experiment [1]: NCI Yeast Anticancer Drug Screen. Data for the rad50 strain (AID 155).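 Also: 0% = growth of vehicle-only cultures of the same strain.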 The conditions noted are these: S. cerevisiae rad50 strain growth inhibition, hits give high values. The method, boiled down:
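DNA repair mutant yeast, compound exposure, growth read-out; inhibition is taken relative to vehicle.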

Experiment [2] can be described thus: NCI Yeast Anticancer Drug Screen. Data for the mec2-1 strain (AID 157). The conditions noted are these: S. cerevisiae mec2-1 strain, hits give high values. The essentials: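 Mutant yeast (mec2-1) grown with compound; growth inhibition relative to vehicle control reported.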
Experiment [3] can be described thus: NCI Yeast Anticancer Drug Screen. Data for the sgs1 mgt1 strain (AID 161).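 Also: 0% = growth of cultures given vehicle only.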 The conditions noted are these: S. cerevisiae sgs1 mgt1 strain, hits give high values. The essentials: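 Growth of a repair-deficient yeast mutant was monitored after compound treatment and expressed as inhibition relative to vehicle-treated cultures.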
The nature of experiment [4]: NCI Yeast Anticancer Drug Screen. Data for the cln2 rad14 strain (AID 165).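 Also: 0% = growth equal to vehicle treated cultures.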 The conditions noted are these: S. cerevisiae cln2 rad14 strain, hits give high values. The essentials:
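Readout is yeast growth inhibition versus vehicle-treated controls, using a strain with cln2 and rad14 alterations exposed to compound.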

Experiment [5] is described as follows: NCI Yeast Anticancer Drug Screen. Data for the bub3 strain (AID 167). Particulars: S. cerevisiae bub3 mutant strain, hits give high values. The method, boiled down:
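In this screen, a yeast mutant lacking normal mitotic checkpoint function is challenged with compound. Relative growth versus vehicle gives the inhibition value.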

A short description of experiment [6]: NCI Yeast Anticancer Drug Screen. Data for the mlh1 rad18 strain (AID 175). Particulars: S. cerevisiae mlh1 rad18 strain growth inhibition, hits give high values. The essentials: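 Genetically defined yeast (DNA repair-deficient) exposed to compounds; growth inhibition determined relative to vehicle.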
Where [7] appears, read: at 5.0 µM (retest, dose inferred, filed as 0.5).
Where [8] appears, read: at 50.0 µM (retest, dose inferred, filed as 5.0).

Compounds without any hit were thinned out: in the full panel of roughly 79,000, 15% have a hit. Values without a mark were called inactive. The source made the active and inactive calls. Rule as the data show it: active = growth inhibition above about 70%; inactive = the rest.

Take `COC(=O)c1cc(OC)c(OC)c(OC)c1`: the growth inhibition was 4% in experiment [1] (setting [7]); 72% (active) in experiment [1] (setting [8]); 4.25% in experiment [1] (at 50.0 µM); 1% in experiment [2] (setting [7]); 18% in experiment [2] (setting [8]); -0.5% in experiment [2] (at 50.0 µM). Further, the growth inhibition is 2% in experiment [3] (setting [7]); 29% in experiment [3] (setting [8]); -13.1% in experiment [3] (at 50.0 µM); 2% in experiment [4] (setting [7]); 60% in experiment [4] (setting [8]); -23.3% in experiment [4] (at 50.0 µM). Also, the growth inhibition in experiment [5] (setting [7]) was 2%; in experiment [5] (setting [8]), 70% (active); in experiment [5] (at 50.0 µM), 36.9%; in experiment [6] (setting [7]) it was -1%; in experiment [6] (setting [8]), 48%; in experiment [6] (at 50.0 µM) it was 0.25%.
As to `COC(=O)c1ccccc1N=NN(C)CC1OC2OC(C)(C)OC2C1OC` (stereo not given), the growth inhibition in experiment [1] (setting [7]) was 10%; in experiment [1] (setting [8]), 69%; in experiment [1] (at 50.0 µM) it was 71.2% (active); in experiment [2] (setting [7]), 17%; in experiment [2] (setting [8]), 27%; in experiment [2] (at 50.0 µM) it was 43.2%. The growth inhibition is 1% in experiment [3] (setting [7]); 36% in experiment [3] (setting [8]); 74.1% (active) in experiment [3] (at 50.0 µM); -3% in experiment [4] (setting [7]); 20% in experiment [4] (setting [8]); -0.8% in experiment [4] (at 50.0 µM). Moreover, the growth inhibition was 0% in experiment [5] (setting [7]); 44% in experiment [5] (setting [8]); 32.6% in experiment [5] (at 50.0 µM); 4% in experiment [6] (setting [7]); 61% in experiment [6] (setting [8]); 88% (active) in experiment [6] (at 50.0 µM).
For the compound `O=[N+]([O-])c1ccc(Oc2c(Cl)cccc2Cl)cc1`, the growth inhibition in experiment [1] (setting [7]) is -7%; in experiment [1] (setting [8]), 9%; in experiment [1] (at 50.0 µM), -12.9%; in experiment [2] (setting [7]), -13%; in experiment [2] (setting [8]), -5%; in experiment [2] (at 50.0 µM) it was -11.7%. Besides, the growth inhibition in experiment [3] (setting [7]) was -6%; in experiment [3] (setting [8]) it was -33%; in experiment [3] (at 50.0 µM), 5.4%; in experiment [4] (setting [7]) it was -9%; in experiment [4] (setting [8]), -1%; in experiment [4] (at 50.0 µM), -44.1%. For the same compound, the growth inhibition is 14% in experiment [5] (setting [7]); 19% in experiment [5] (setting [8]); 75.5% (active) in experiment [5] (at 50.0 µM); -12% in experiment [6] (setting [7]); 13% in experiment [6] (setting [8]); 14.8% in experiment [6] (at 50.0 µM).
For `O=C(Nc1ccc(S(=O)(=O)NC2CCCCC2)cc1)OC1CCCCC1`, the growth inhibition in experiment [1] (setting [7]) is 14%; in experiment [1] (setting [8]), 95% (active); in experiment [1] (at 50.0 µM), 92.9% (active); in experiment [2] (setting [7]), 30%; in experiment [2] (setting [8]), 98% (active); in experiment [2] (at 50.0 µM), 93.4% (active). The growth inhibition in experiment [3] (setting [7]) was 66%; in experiment [3] (setting [8]) it was 92% (active); in experiment [3] (at 50.0 µM), 94.3% (active); in experiment [4] (setting [7]), -10%; in experiment [4] (setting [8]), 93% (active); in experiment [4] (at 50.0 µM) it was 93.7% (active). The growth inhibition in experiment [5] (setting [7]) was 10%; in experiment [5] (setting [8]), 95% (active); in experiment [5] (at 50.0 µM) it was 92.3% (active); in experiment [6] (setting [7]) it was 11%; in experiment [6] (setting [8]) it was 95% (active); in experiment [6] (at 50.0 µM), 94% (active).
Take `S=C(N/N=C/c1ccccn1)N1CCCCCC1`: the growth inhibition is 99% (active) in experiment [1] (setting [7]); 100% (active) in experiment [1] (setting [8]); 88.8% (active) in experiment [1] (at 50.0 µM); 98% (active) in experiment [2] (setting [7]); 100% (active) in experiment [2] (setting [8]); 92.8% (active) in experiment [2] (at 50.0 µM). Further, the growth inhibition in experiment [3] (setting [7]) is 98% (active); in experiment [3] (setting [8]), 99% (active); in experiment [3] (at 50.0 µM), 91.6% (active); in experiment [4] (setting [7]), 97% (active); in experiment [4] (setting [8]) it was 100% (active); in experiment [4] (at 50.0 µM) it was 92.8% (active). The growth inhibition was 99% (active) in experiment [5] (setting [7]); 100% (active) in experiment [5] (setting [8]); 92.2% (active) in experiment [5] (at 50.0 µM); 99% (active) in experiment [6] (setting [7]); 99% (active) in experiment [6] (setting [8]); 88.8% (active) in experiment [6] (at 50.0 µM).
For `C/C(=N/O)c1cc([N+](=O)[O-])c(O)cc1O`, the growth inhibition in experiment [1] (setting [7]) was -27%; in experiment [1] (setting [8]) it was 70% (active); in experiment [1] (at 50.0 µM), 86.7% (active); in experiment [2] (setting [7]), -10%; in experiment [2] (setting [8]), 76% (active); in experiment [2] (at 50.0 µM) it was 84.9% (active). Further, the growth inhibition in experiment [3] (setting [7]) was -15%; in experiment [3] (setting [8]), 80% (active); in experiment [3] (at 50.0 µM), 89.2% (active); in experiment [4] (setting [7]), -6%; in experiment [4] (setting [8]), 44%; in experiment [4] (at 50.0 µM), 61.1%. Besides, the growth inhibition in experiment [5] (setting [7]) is -35%; in experiment [5] (setting [8]), 76% (active); in experiment [5] (at 50.0 µM) it was 86.5% (active); in experiment [6] (setting [7]) it was -16%; in experiment [6] (setting [8]), 80% (active); in experiment [6] (at 50.0 µM), 85.8% (active).
For the compound `Nc1nc(N)c2nc(CNc3ccc(C(=O)NC(CCC(=O)O)C(=O)O)cc3)cnc2n1` (stereo not given), the growth inhibition was -4% in experiment [1] (setting [7]); 30% in experiment [1] (setting [8]); 64.8% in experiment [1] (at 50.0 µM); -3% in experiment [2] (setting [7]); 91% (active) in experiment [2] (setting [8]); 97.8% (active) in experiment [2] (at 50.0 µM). Besides, the growth inhibition in experiment [3] (setting [7]) is -2%; in experiment [3] (setting [8]) it was -19%; in experiment [3] (at 50.0 µM) it was 34.5%; in experiment [4] (setting [7]), 5%; in experiment [4] (setting [8]), -47%; in experiment [4] (at 50.0 µM) it was -48.9%. Moreover, the growth inhibition in experiment [5] (setting [7]) is 0%; in experiment [5] (setting [8]), -47%; in experiment [5] (at 50.0 µM), 74.8% (active); in experiment [6] (setting [7]), -1%; in experiment [6] (setting [8]), -19%; in experiment [6] (at 50.0 µM), 83.5% (active).
With `Nc1nccc(NCCCCCCNc2ccnc(N)n2)n1`, the growth inhibition in experiment [1] (setting [7]) was 16%; in experiment [1] (setting [8]), 41%; in experiment [1] (at 50.0 µM), 43.2%; in experiment [2] (setting [7]) it was 13%; in experiment [2] (setting [8]), 19%; in experiment [2] (at 50.0 µM), 41.6%. Further, the growth inhibition in experiment [3] (setting [7]) is 8%; in experiment [3] (setting [8]) it was 36%; in experiment [3] (at 50.0 µM), 80% (active); in experiment [4] (setting [7]), 17%; in experiment [4] (setting [8]) it was 21%; in experiment [4] (at 50.0 µM), 52%. For the same compound, the growth inhibition was 9% in experiment [5] (setting [7]); 33% in experiment [5] (setting [8]); 48% in experiment [5] (at 50.0 µM); 17% in experiment [6] (setting [7]); 60% in experiment [6] (setting [8]); 57.2% in experiment [6] (at 50.0 µM).
Turning to `O=[N+]([O-])/C(C(Cl)=C(Cl)Cl)=C(/Sc1ccccc1)N1CCOCC1`, the growth inhibition was 5% in experiment [1] (setting [7]); 99% (active) in experiment [1] (setting [8]); 88.2% (active) in experiment [1] (at 50.0 µM); 2% in experiment [2] (setting [7]); 99% (active) in experiment [2] (setting [8]); 91.8% (active) in experiment [2] (at 50.0 µM). Further, the growth inhibition in experiment [3] (setting [7]) is -4%; in experiment [3] (setting [8]), 99% (active); in experiment [3] (at 50.0 µM), 85.8% (active); in experiment [4] (setting [7]) it was -7%; in experiment [4] (setting [8]), 99% (active); in experiment [4] (at 50.0 µM) it was 89.2% (active). Further, the growth inhibition in experiment [5] (setting [7]) is -20%; in experiment [5] (setting [8]), 99% (active); in experiment [5] (at 50.0 µM), 89.5% (active); in experiment [6] (setting [7]), 15%; in experiment [6] (setting [8]) it was 98% (active); in experiment [6] (at 50.0 µM) it was 83.2% (active).
Consider `CCc1c(Nc2ccccc2C)[nH]c(N)nc1=S`, for which the growth inhibition in experiment [1] (setting [7]) was -2%; in experiment [1] (setting [8]), -32%; in experiment [1] (at 50.0 µM), -6.6%; in experiment [2] (setting [7]) it was -2%; in experiment [2] (setting [8]), -7%; in experiment [2] (at 50.0 µM) it was 5.35%. Also, the growth inhibition in experiment [3] (setting [7]) was -1%; in experiment [3] (setting [8]), -7%; in experiment [3] (at 50.0 µM), 12.4%; in experiment [4] (setting [7]), -7%; in experiment [4] (setting [8]), -15%; in experiment [4] (at 50.0 µM) it was -7%. Also, the growth inhibition was -4% in experiment [5] (setting [7]); 8% in experiment [5] (setting [8]); 77.2% (active) in experiment [5] (at 50.0 µM); -1% in experiment [6] (setting [7]); -7% in experiment [6] (setting [8]); -12.4% in experiment [6] (at 50.0 µM).

The values are drawn from PubChem BioAssay (NCI).
